Bioassay records from PubChem BioAssay.
ALDH1A1 inh = ALDH1A1 (human) enzyme inhibition. AID 1030. Potency, µM (titrated, usually from 75.3 µM), most hits filed as inhibitors. 7.3% of 220,000 active. Purified ALDH1A1, NADH fluorescence, propionaldehyde substrate; active means well fitted inhibition curve with a large enough effect, not every such curve was filed as active; inconclusive means small, poorly fitted or top-dose-only effect, or another doubt; inactive means no such curve, though single readings can be large or run the other way
PNC inhibitor = perinucleolar compartment assembly inhibition | PC3M PTB-GFP, PNC prevalence imaging, 16 h; hits give low values | activity change (PNC), negative = inhibition, % at 10 µM | 3.1% of 140,000 active | AID 2417;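 active means readout at or below -70, meaning at least 70% loss of cells showing the perinucleolar compartment, a nuclear body marking cancer cells; inconclusive means readout between -30 and a set limit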
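Compounds are pinned in duplicate onto adhered PC3M cells stably expressing GFP-tagged PTB and incubated 16 h at 37 C. Cells are then fixed, nuclei stained with Hoechst, and PNC-positive cells counted.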
NPSR antag = neuropeptide S receptor (human) antagonism, cAMP; Potency, µM (series often up to 38.3 µM), usual class: inhibitors; AID 1461; 1% of 220,000 active; CHO-NPSR cells, cAMP TR-FRET, antagonist mode; Q6W5P4; further: nearly all actives have a fitted effect of over 50% in size
Target sequence (Q6W5P4 whole entry, looked up): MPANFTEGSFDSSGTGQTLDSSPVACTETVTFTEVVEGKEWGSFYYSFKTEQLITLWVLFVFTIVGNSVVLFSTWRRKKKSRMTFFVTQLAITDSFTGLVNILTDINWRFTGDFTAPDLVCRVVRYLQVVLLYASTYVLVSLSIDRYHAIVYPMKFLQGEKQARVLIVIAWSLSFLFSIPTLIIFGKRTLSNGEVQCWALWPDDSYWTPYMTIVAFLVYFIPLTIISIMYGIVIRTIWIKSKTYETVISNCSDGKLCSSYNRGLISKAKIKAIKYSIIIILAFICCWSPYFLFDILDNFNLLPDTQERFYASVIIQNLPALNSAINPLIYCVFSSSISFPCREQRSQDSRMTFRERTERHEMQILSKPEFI
HPGD inh = inhibitors of human 15-hydroxyprostaglandin dehydrogenase (HPGD) | P15428 | purified HPGD, NADH fluorescence kinetic, PGE2 substrate | Potency, µM, most hits filed as inhibitors | 4.3% of 150,000 active; active means well fitted inhibition curve with a large enough effect, not every such curve was filed as active; inconclusive means small, poorly fitted or top-dose-only effect, or another doubt; inactive means no such curve, though single readings can be large or run the other way
Target sequence (P15428 whole entry, looked up): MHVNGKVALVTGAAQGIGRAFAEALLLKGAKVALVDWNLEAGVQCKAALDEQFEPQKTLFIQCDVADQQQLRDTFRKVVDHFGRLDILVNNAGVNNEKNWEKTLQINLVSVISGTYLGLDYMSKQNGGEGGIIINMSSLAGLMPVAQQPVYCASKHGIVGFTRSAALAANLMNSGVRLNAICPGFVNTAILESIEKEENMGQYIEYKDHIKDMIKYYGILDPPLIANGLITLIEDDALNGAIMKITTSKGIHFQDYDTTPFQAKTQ
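20 nM HPGD preincubated 15 min at room temperature with compound in 50 mM Tris-HCl pH 8, 0.01% Tween 20. Started with 1 mM NAD+ and 30 uM prostaglandin E2; NADH fluorescence (360/450 nm) read 5 times over 30-s intervals, last minus first.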
IMPase cell inh = IMPase inhibition in cells; P97697; CHO-M1 cells, IP1 accumulation, HTRF TR-FRET ratio; inhibition (IP1 accumulation), % at 46.1 µM; 120,000 tested, under 10 active; AID 901; active means well fitted curve in the direction sought with a large enough effect in the signal ratio, not every such curve was filed as active; inconclusive means small, poorly fitted or top-dose-only effect, or a change in a side signal; inactive means no such curve, though single readings can be large or run the other way; the % refers to the signal ratio;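 further: cells stimulated with carbachol in lithium chloride buffer; higher means more IMPase inhibition seen as more IP1 and lower FRET ratio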
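Measured: the HTRF emission ratio (665/620 nm) plus the 620 nm donor channel, each fitted to the Hill equation to give AC50. Cells were CHO-M1 given compounds up to 46 uM and a 30 min carbachol stimulation at 37C.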
IMPase Li inh = cell-permeable IMPase inhibitors with lithium potentiation; Potency, µM (highest dose often 59.4 µM), most hits filed as inhibitors; 0.35% of 210,000 active; CHO-M1 cells, IP1 TR-FRET (IP-One), carbachol + lithium; AID 1457;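 further: IP1 builds up when IMPase is blocked and the TR-FRET signal falls; nearly all actives have a fitted effect of over 50% in size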
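Lithium-sensitised IP1 accumulation assay; M1-expressing CHO cells treated 30 min at 37C with compound. Competitive antibody detection by time-resolved FRET followed a 10 min room-temperature lysis step.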
Numbers stand for hits; [ ] = dose if it differs, or a comment. Rows were chosen to be rich in hits. Some 11% of all compounds tested hit in one or more screens of this group. Unless noted, the call rests on the fitted dose curve; in most records, active means well fitted curve in the direction sought with a large enough effect; inconclusive means small, poorly fitted or top-dose-only effect, or another doubt; inactive means no such curve, though single readings can be large; an effect the other way counts as inactive or inconclusive.

Screening CCOC(=O)c1c(C)oc2c(CN3CCN(C)CC3)c(Br)c(OC)c(O)c12 returned ALDH1A1 inh inconclusive, PNC inhibitor inactive, NPSR antag inactive, HPGD inh inactive, IMPase cell inh inactive and IMPase Li inh inactive.
`O=C(CSc1ncc(-c2ccccc2)n1C1CCCC1)N1CCc2ccccc21` gave ALDH1A1 inh 3.5µM, PNC inhibitor inactive, NPSR antag inconclusive, HPGD inh inactive, IMPase cell inh inactive and IMPase Li inh inactive.
`Cc1cccc(Oc2ccc(NC(=O)C3CC=CCC3C(=O)O)cc2)c1` (configuration not stated) gave ALDH1A1 inh 1.8µM, NPSR antag inactive and IMPase Li inh inactive.
CCCn1c(SCC(=O)N2CCCCC2)nnc1-c1ccccn1 was read as ALDH1A1 inh inactive, NPSR antag inactive and IMPase Li inh inactive.
CCc1ccc(OCCCn2c(-c3ccc(Cl)cc3)nc3ccccc3c2=O)cc1 was read as IMPase cell inh inactive.
`COc1ccc(N(C2=NCCCS2)S(=O)(=O)c2ccc(C(C)(C)C)cc2)cc1` gave ALDH1A1 inh 0.79µM, NPSR antag inactive and IMPase Li inh inactive.
For CNC(=S)Nc1ccc(OCc2ccccc2)cc1 the results were ALDH1A1 inh 31.6µM, NPSR antag inactive and IMPase Li inh inactive.
`CCCc1nc(SCC(=O)c2ccc(OC)cc2)c2ccccc2n1` gave ALDH1A1 inh 10µM, NPSR antag inactive and IMPase Li inh inactive.
Screening O=c1[nH]cnc2nc[nH]c12 returned ALDH1A1 inh inconclusive, HPGD inh inactive and IMPase Li inh inactive.
Cc1ccccc1C(=O)N1CCN(c2ccc([N+](=O)[O-])c(NCc3cccnc3)c2)CC1 was read as ALDH1A1 inh 16µM, PNC inhibitor inactive, NPSR antag inactive, HPGD inh inactive, IMPase cell inh inactive and IMPase Li inh inactive.
Screening CCOC(=O)c1cc(CC)sc1/N=C/C1=C(O)CC(C)(C)CC1=O returned ALDH1A1 inh 11.2µM, PNC inhibitor inactive, NPSR antag inactive, HPGD inh inactive and IMPase Li inh inactive.
`O=C(NCCc1cccs1)c1ccc(Cl)c(Cl)c1` gave ALDH1A1 inh inactive, NPSR antag inactive and IMPase Li inh inactive.
For c1ccc(N2CCN(CCc3nnc4n3CCCCC4)CC2)cc1 the results were ALDH1A1 inh inactive, PNC inhibitor inactive, NPSR antag inactive, HPGD inh inactive, IMPase cell inh inactive and IMPase Li inh inactive.
Screening O=c1c2cc(NC(=S)NC3CC3)ccc2nc2n1CCCCC2 returned ALDH1A1 inh inactive, NPSR antag inactive and IMPase Li inh inactive.
O=C(Nc1nc2c(F)cc(F)cc2s1)c1ccccn1 was read as ALDH1A1 inh 10µM, NPSR antag inactive and IMPase Li inh inactive.
`O=C(CN1CCN(S(=O)(=O)c2ccccc2)CC1)Nc1ccc([N+](=O)[O-])cc1` gave ALDH1A1 inh inactive, PNC inhibitor inactive, NPSR antag inactive, HPGD inh inactive and IMPase Li inh inactive.
COC(=O)CNC(=O)c1cc(-c2ccncc2)nc2c(C)c(Cl)ccc12 was read as ALDH1A1 inh 13µM, NPSR antag inconclusive and IMPase Li inh inactive.
CCCOc1ccccc1Cn1c(=O)oc2ccc(C)cc21 was read as ALDH1A1 inh inconclusive, PNC inhibitor inconclusive, NPSR antag inactive, HPGD inh 25µM, IMPase cell inh inactive and IMPase Li inh inactive.
For O=c1c(C(c2ccc(O)cc2)c2c(O)nc3n(c2=O)CCCS3)c(O)nc2n1CCCS2 the results were ALDH1A1 inh inconclusive, PNC inhibitor inactive, NPSR antag inactive, HPGD inh inconclusive, IMPase cell inh inactive and IMPase Li inh inactive.
`O=S1(=O)C=C(Sc2nc3ccccc3s2)c2ccccc21` gave ALDH1A1 inh 14µM, PNC inhibitor inconclusive, NPSR antag 10µM, HPGD inh inconclusive, IMPase cell inh inactive and IMPase Li inh inactive.
COC(=O)N/N=C/c1cc(Cl)c(OCc2ccc(F)cc2)c(OC)c1 was read as ALDH1A1 inh inactive, PNC inhibitor -86.6, NPSR antag inactive, HPGD inh inactive and IMPase Li inh inactive.
COc1ccc(C(=O)NCC(=O)OCC(=O)Nc2c(C)n(C)n(-c3ccccc3)c2=O)cc1 was read as ALDH1A1 inh inactive, PNC inhibitor inactive, NPSR antag inactive, HPGD inh inactive, IMPase cell inh inactive and IMPase Li inh inactive.
For COc1ccc(N2C(=O)c3ccccc3NC2c2ccc(OC)c(COc3ccccn3)c2)cc1 (configuration not stated) the results were ALDH1A1 inh inconclusive, PNC inhibitor inactive, NPSR antag inactive, HPGD inh inactive, IMPase cell inh inactive and IMPase Li inh inactive.
For COc1ccc(CCNC(=O)c2cc(-c3ccccc3)on2)cc1OC the results were ALDH1A1 inh inactive, PNC inhibitor inactive, NPSR antag inactive, HPGD inh inactive, IMPase cell inh inactive and IMPase Li inh inactive.
Screening CCCCCCCCC(=O)NCCOc1ccc(OC)cc1 returned ALDH1A1 inh inactive, PNC inhibitor inconclusive, NPSR antag inactive, HPGD inh inactive and IMPase Li inh inactive.
`CCCCC(=O)Nc1ccccc1N1CCN(c2ccccc2)CC1` gave ALDH1A1 inh inactive, NPSR antag inactive and IMPase Li inh inactive.
`O=C1CC(N2CCN(Cc3ccccc3)CC2)C(=O)N1c1ccccc1` (configuration not stated) gave ALDH1A1 inh inactive, PNC inhibitor inactive, NPSR antag inactive, HPGD inh inactive, IMPase cell inh inactive and IMPase Li inh inactive.
CCN1C(=O)/C(=C/C=C2/CCCN2C)OC1=S was read as ALDH1A1 inh 2.82µM, NPSR antag inactive and IMPase Li inh inactive.
Screening CCCCn1nc2cc(C(=O)N[C@H](C)C3CCCCC3)ccc2c1OCC returned ALDH1A1 inh inconclusive, PNC inhibitor inactive, NPSR antag inactive, HPGD inh inconclusive, IMPase cell inh inactive[1.84 µM] and IMPase Li inh inactive.
`COc1cc(Sc2ccc(C)cc2)c(OC)cc1N` gave ALDH1A1 inh 3.5µM, PNC inhibitor inactive, NPSR antag inactive, HPGD inh 28µM, IMPase cell inh inactive and IMPase Li inh inactive.
